Hits are enriched below; roughly 1.6% of the tested compounds scored in any of these assays.
Myeloid diff MLP: myeloid differentiation induction | ER-HoxA9 myeloid progenitors, lysozyme-GFP differentiation, flow cytometry | calls only at 10 µM | 360,000 compounds, 1% hits | AID 624256;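 active means normalized GFP-positive differentiation at or above the plate's own cutoff, the solvent-only control mean plus 3 SD; inconclusive means no clear call, values can overlap the other calls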;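 further: cells exposed to compound for four days before flow analysis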
ABCB6 inh 2: inhibitors of human ABC transporter ABCB6. 360,000 compounds, 0.19% hits. fluorescence ratio to DMSO, % at 10 µM. K562-ABCB6 porphyrin accumulation, flow cytometry, 1 h; hits give low values. Q9NP58;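 active means fluorescence ratio to DMSO below 75%, the collection mean minus 3 SD; inconclusive means too few cells collected in the well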;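 further: signal is porphyrin accumulated inside mitochondria; 100% equals median channel fluorescence of DMSO control wells; lower ratio means ABCB6 inhibition with less porphyrin fluorescence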
Target sequence (Q9NP58 whole entry, looked up): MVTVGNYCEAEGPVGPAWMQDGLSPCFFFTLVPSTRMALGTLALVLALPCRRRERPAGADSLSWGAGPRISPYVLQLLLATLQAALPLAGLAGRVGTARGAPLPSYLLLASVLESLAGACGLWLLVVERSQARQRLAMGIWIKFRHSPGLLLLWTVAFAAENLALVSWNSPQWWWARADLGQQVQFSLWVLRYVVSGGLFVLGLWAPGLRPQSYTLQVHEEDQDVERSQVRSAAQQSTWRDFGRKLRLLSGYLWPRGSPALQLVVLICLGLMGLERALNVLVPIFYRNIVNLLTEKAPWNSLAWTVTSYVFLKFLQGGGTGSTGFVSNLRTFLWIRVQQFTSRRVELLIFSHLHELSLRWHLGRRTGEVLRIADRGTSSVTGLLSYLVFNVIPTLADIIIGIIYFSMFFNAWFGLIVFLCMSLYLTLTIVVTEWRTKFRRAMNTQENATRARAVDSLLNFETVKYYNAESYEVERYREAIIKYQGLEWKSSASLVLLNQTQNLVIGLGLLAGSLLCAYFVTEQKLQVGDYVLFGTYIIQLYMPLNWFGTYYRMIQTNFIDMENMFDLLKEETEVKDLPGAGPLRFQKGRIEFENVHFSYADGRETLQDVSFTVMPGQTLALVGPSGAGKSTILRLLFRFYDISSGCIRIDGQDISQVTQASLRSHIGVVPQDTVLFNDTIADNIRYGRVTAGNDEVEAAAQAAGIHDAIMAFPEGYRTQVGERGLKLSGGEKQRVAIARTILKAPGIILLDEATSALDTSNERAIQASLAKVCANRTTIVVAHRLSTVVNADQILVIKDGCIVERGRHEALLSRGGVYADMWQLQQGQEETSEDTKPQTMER
Glyco luc inh: N-linked glycosylation inhibition | D54 ERlucT glycosylation luciferase reporter, 24 h; percent of 100 nM tunicamycin response | reporter increase, % at 12.5 µM | 360,000 compounds, 0.23% hits;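 active means mean luciferase reporter signal, scaled so untreated is 0 and the glycosylation-blocking control 100, at or above a set limit in every replicate; inconclusive means mean reaches the limit but not every replicate does; inactive means mean below the limit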;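 further: luciferase carries N-glycosylation sites so blocking glycosylation raises the light; 0% = median of neutral control wells and 100% = median of 100 nM tunicamycin wells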
RAD54 branch: inhibitors of human RAD54 branch migration. Q92698. RAD54 Holliday junction branch migration, FAM/BHQ fluorescence. inhibition, % at 10.4 µM. 360,000 compounds, 0.14% hits. AID 602329;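 active means mean normalized replicate activity at least 40 and at least half of replicates scoring 40 or more; inconclusive means only one of the two criteria met; inactive means mean below 40 and under half of replicates reaching 40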;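 further: 0% = median of neutral control wells and 100% = median of positive control wells; inhibitors cause a drop in the FAM fluorescence signal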
Vif inh: blocks HIV Vif function. HEK293T cells, Vif self-association by quenched fluorescence, imaging, 24 h. inhibition, % at 7.49 µM. 340,000 compounds, 0.35% hits. AID 602346; in the data active means inhibition above about 50%, passing the limit was not always enough; inconclusive means no clear call, values can overlap the other calls; inactive means below about 31%
Myeloid diff: compounds promoting myeloid differentiation; shares compounds with Myeloid diff MLP; ER-HoxA9 myeloid progenitors, GFP/Mac1 double-positive flow; calls only; 2,300 compounds, 2% hits;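 active means share of green or green-and-red cells above 9 and 9% in run 1 or 4 and 3% in run 2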
GFP autofluor: counter-screen for myeloid differentiation promoters: compound fluorescence. shares compounds with Myeloid diff MLP. ER-HoxA9 myeloid progenitors, no estrogen, GFP autofluorescence flow cytometry; vehicle wells 0%, positive control 100%. fluorescence response, % (test concentration not listed). 2,300 compounds, 7.4% hits;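 active means over 5% cells positive for green fluorescent reporter, or over 2% positive for both it and APC stain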;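 further: range taken on the double positive population between DMSO and positive control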
Starred values were filed as active, the others as inactive; i = inactive; ? = inconclusive; · = no result given; + = active, no number.

SMILES	Myeloid diff MLP	ABCB6 inh 2	Glyco luc inh	RAD54 branch	Vif inh	Myeloid diff	GFP autofluor
COc1ccc(CN(C)C[C@@H]2OCCCC[C@@H](C)Oc3ccc(N(C)C)cc3C(=O)N([C@H](C)CO)C[C@H]2C)cc1	·	·	·	8.2	·	·	·
Cc1ccc(S(=O)(=O)CCC(=O)c2ccc(F)cc2)cc1	?	103.0	0.7	3.5	5.8	·	·
CCOC(=O)N1CCN(C(=O)c2ccc3c(c2)ncn3C2CCCC2)CC1	i	102.0	2.2	-13.1	-2.6	i	0.3
O=C(C[C@@H]1CC[C@@H]2[C@H](COC[C@H](O)CN2C(=O)c2ccc(F)cc2)O1)NCc1cccc(F)c1	·	·	·	6.7	·	·	·
CCOP(=O)(OCC)/C(C#N)=C/c1ccc([N+](=O)[O-])cc1	i	103.0	0.7	·	5.0	i	0.0
CCOC(=O)c1cc2sccc2n1CC(=O)N1CCCc2ccccc21	+	103.0	-3.4	2.6	1.6	i	0.0
N#Cc1ccc(-c2ccc3c(c2)[C@H]2[C@H](CCN2Cc2ccc4c(c2)OCO4)[C@H](CO)N3)cc1	·	·	·	13.7	·	·	·
O=[N+]([O-])c1ccc(N/N=C\c2ccccc2OCc2ccccc2)cc1	+	122.0	-5.1	·	8.4	i	0.0
COc1ccc(NC(=O)Nc2ccc3c(c2)C(=O)N([C@@H](C)CO)C[C@H](C)[C@H](CN(C)C)OCCCC[C@H](C)O3)cc1	·	·	·	3.1	·	·	·
Cc1cc(N2CCN(C)CC2)nc2ccc(NC(=S)N3CCCCC3)cc12	i	99.0	-2.0	43.0	-5.3	·	·
CC(C)NC(=O)N(C)C[C@@H]1OCCCC[C@H](C)Oc2ccc(NC(=O)Nc3ccc(C(F)(F)F)cc3)cc2C(=O)N([C@H](C)CO)C[C@@H]1C	·	·	·	5.8	·	·	·
CN(C(=O)c1ccc(NC(=O)Cc2ccc(NC(=O)C3CCCN(C(=O)C4CCCCC4)C3)cc2)cc1)C1CC1 (stereo unspecified)	i	94.0	-0.8	1.2	4.3	·	·
Cc1cc(NC(=O)c2cc(-c3ccc4c(c3)OCO4)on2)n(-c2ccccc2)n1	+	91.0	0.6	6.4	·	i	0.0
Cc1ccc(O)c(NC(=O)c2cc3nc4c(c(C(F)(F)F)n3n2)CCc2ccccc2-4)c1	i	·	0.6	-6.2	-2.0	i	0.0
C[C@H](CO)N1C[C@H](C)[C@H](CN(C)Cc2ccc(Cl)c(Cl)c2)Oc2c(NS(C)(=O)=O)cccc2C1=O	·	·	·	4.2	·	·	·
O=S(=O)(NCc1ccccc1Br)c1cccs1	i	103.0	0.0	·	-1.8	i	0.0
CC(C)(C)n1nc2c(c1NC(=O)COc1ccc(F)cc1)CS(=O)(=O)C2	i	104.0	2.9	-8.0	6.2	·	·
COC(=O)c1ccc2c(c1)NC1=C(C(=O)CC(C)(C)C1)C(c1ccncc1)N2 (stereo unspecified)	+	96.0	-0.6	5.3	-13.0	i	0.5
C[C@H]1CN([C@@H](C)CO)C(=O)CCCn2nncc2CO[C@H]1CN(C)C(=O)CCC(F)(F)F	i	100.0	1.8	-7.2	13.0	i	0.0
COc1ccccc1-c1ccc2n(c1=O)C[C@@H]1[C@@H](CO)[C@H](C(=O)N[C@H](C)c3ccccc3)[C@H]2N1C	·	·	·	3.0	·	·	·
Cc1ccc(S(=O)(=O)Nc2ccc3c(c2)C(=O)N([C@@H](C)CO)C[C@H](C)[C@@H](CN(C)C(=O)C2CCCCC2)OCCCC[C@@H](C)O3)cc1	·	·	·	-4.9	·	·	·
Cc1cc(Br)c(S(=O)(=O)n2nnc3ccccc32)cc1C	i	102.0	0.5	-8.1	-3.1	i	3.5
C[C@H](CO)N1C[C@H](C)[C@@H](CN(C)C(=O)Oc2ccccc2)OCc2cn(nn2)CCCC1=O	i	104.0	2.8	2.9	19.1	i	0.0
Oc1cc(-c2ccncc2)cc2cccnc12	+	102.0	-11.8	8.2	-2.6	i	0.0
O=C(NCCc1ccco1)C(=O)NCC1CCCN1S(=O)(=O)c1ccccc1 (stereo unspecified)	+	89.0	17.4	-8.8	-7.8	i	0.0
SMILES	Myeloid diff MLP	ABCB6 inh 2	Glyco luc inh	RAD54 branch	Vif inh	Myeloid diff	GFP autofluor
COc1ccc(S(=O)(=O)Nc2ccc3c(c2)C(=O)N([C@@H](C)CO)C[C@@H](C)[C@@H](CN(C)C(=O)Nc2ccc4c(c2)OCO4)OCCCC[C@H](C)O3)cc1	·	·	·	3.7	·	·	·
COc1cc(NC(=S)Nc2cccc(Cl)c2Cl)c(OC)cc1Cl	i	103.0	1.1	15.5	14.7	·	·
C[C@H](CO)N1C[C@H](C)[C@@H](CN(C)S(=O)(=O)c2ccc(F)cc2)OCCCC[C@H](C)Oc2ccc(NS(=O)(=O)c3cccs3)cc2C1=O	·	·	·	1.6	·	·	·
C[C@H]1CN([C@@H](C)CO)C(=O)CCCn2nncc2CO[C@@H]1CN(C)S(=O)(=O)c1ccc2ccccc2c1	i	99.0	0.1	-2.5	·	·	·
CC1Cc2ccccc2N1C(=O)Cn1nnc(-c2ccccc2NC(=O)C2CCC2)n1 (stereo unspecified)	i	88.0	-3.1	2.7	-6.7	i	1.0
CO[C@@H]1CN(C)C(=O)c2cc(NS(C)(=O)=O)ccc2OC[C@H](C)N(C)C[C@H]1C	·	·	·	-0.5	·	·	·
CCN(CC)c1ccc(C=C(c2nnnn2-c2ccc(C)cc2)c2nnnn2-c2ccc(C)cc2)cc1	i	120.0	-3.5	·	-0.1	i	1.5
O=C(N[C@@H]1CC[C@@H](CCNS(=O)(=O)c2ccccc2)O[C@H]1CO)c1cccc(F)c1	·	·	·	-8.1	·	·	·
CN(C)c1ccc2c(c1)[C@@H]1C[C@@H](CC(=O)NCc3ccc(-c4ccccc4)cc3)O[C@H](CO)[C@@H]1O2	·	·	·	5.6	·	·	·
O=C(CNC(=O)c1ccc(=O)[nH]c1)Nc1ccc(F)c(F)c1	+	94.0	0.2	-7.0	-40.0	i	0.5
Nc1ccc2c3c(cccc13)C(=O)N(c1ccccc1)C2=O	+	108.0	6.5	·	·	i	0.0
Cn1nc(C(=O)NNC(=O)c2cccc(Cl)c2)c2ccccc2c1=O	i	99.0	3.0	-4.5	8.5	·	·
COc1ccc2c(c1)OC[C@H]1[C@H]2N2C(=O)c3cc(OC)ccc3NC(=O)[C@@]2(C)[C@H]1c1ccccc1	i	101.0	23.7	2.9	-3.0	i	0.0
CCOC(=O)c1ccc(N2C(=O)CC(N(C)CCc3ccc(OC)c(OC)c3)C2=O)cc1 (stereo unspecified)	i	102.0	-1.3	-4.6	3.0	i	0.5
CCCN1C[C@H](C)[C@@H](OC)CN(C)C(=O)c2ccc(NC(=O)c3cccc(F)c3)cc2OC[C@H]1C	·	·	·	1.0	·	·	·
CCNC(=O)C[C@@H]1CC[C@H](NS(=O)(=O)c2ccc(C)cc2)[C@@H](CO)O1	·	·	·	-3.8	·	·	·
CN1C(=O)c2cc(NC(=O)c3cccc(F)c3)ccc2OC[C@H]2O[C@@H](CC(=O)NCc3ccccc3)CC[C@H]21	·	·	·	3.6	·	·	·
CC(=O)c1c(O)cc(=O)n(-c2ccccc2)c1-c1ccc(C)cc1	i	96.0	1.6	1.8	1.5	i	0.0
O=C(Nc1ccccc1F)N1CCCCN2[C@H](CO)[C@@H](c3ccc(C4=CCCCC4)cc3)[C@H]2C1	·	·	·	-11.1	·	·	·
C[C@H]1CN([C@@H](C)CO)C(=O)c2cccc(NC(=O)Nc3ccc4c(c3)OCO4)c2O[C@@H]1CN(C)Cc1ccc(Oc2ccccc2)cc1	·	·	·	2.1	·	·	·
